Our source for the Kd values is PMC5540273 (PLoS ONE, 2017).

SMILES strings stand for the structures.
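Further: kd values determined as follow-up on hits from a single-replicate KINOMEscan panel screen.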

One test relates to T1, TRKC.
T1 construct: gene NTRK3
Broadly, the Kd is a measure of binding affinity in units of concentration. Higher therefore signals a looser complex. Regarding `COC(=O)c1cccc(NC(=O)NC2CCN(c3ccnc(Nc4ccc(OC)cc4)n3)C2)c1` (centres unmarked) [GSK1379746], the Kd was 1000 nM.

In the case of `CC(=O)c1cccc(NC(=O)NC2CCN(c3ccnc(Nc4ccc(F)cc4)n3)C2)c1` (centres unmarked) [GSK1379710], the Kd is 94 nM.

With `COC(=O)c1cccc(NC(=O)NC2CCN(c3ccnc(Nc4ccc(F)cc4)n3)C2)c1` (centres unmarked) [GSK1379725], binding was put at a Kd of 340 nM.

The test system of another test is T2, VPS34.
T2 construct: gene PIK3C3
Regarding `O=C1NC(=O)C(c2ccc(Cl)cc2)=C1Nc1cccc(Cl)c1` [SB-317651], the Kd came to 300 nM.

`O=c1cc(N2CCOCC2)nc2n(Cc3cccc(Cl)c3Cl)c3ccccc3n12` [GSK2299009] yielded a Kd of 470 nM.

As to `Cc1c(Cn2c3ccccc3n3c(=O)cc(N4CCOCC4)nc23)cccc1C(F)(F)F` [GSK2306394], the Kd is > 10000 nM.

In turn, `O=c1cc(N2CCOCC2)nc2n(Cc3ccccc3F)ccn12` [GSK2297428] yielded a Kd of 68 nM.

In the case of `Cc1ccccc1Cn1ccn2c(=O)cc(N3CCOCC3)nc12` [GSK2269905], binding was put at a Kd of 180 nM.
